Shiga inhibitor: inhibitors of Shiga toxin in Vero cells; Vero cells, Shiga toxin protein synthesis inhibition reporter; 9.2% of 290,000 active; AID 2315; inhibition, % at 38.7 µM; in the data active means inhibition mostly above about 28%, no sharp cut-off; inactive means mostly below about 43%; further: 0% is about no effect
Sm TGR inh: inhibitors of Schistosoma mansoni thioredoxin glutathione reductase. purified TGR, DTNB reduction, TNB absorbance 405 nm. 3% of 360,000 active. AID 485364. Q962Y6. Potency, µM (series often up to 114 µM), without a hit: at the highest dose activity change, negative = inhibition, hits mostly inhibitors; active means well fitted inhibition curve with a large enough effect; inconclusive means small, poorly fitted or top-dose-only effect; inactive means no such curve, though single readings can be large or run the other way; further: potency means the concentration at half of the fitted maximal effect; on the % scale 0 is the no-effect control and ±100 the full control effect; nearly all actives have a fitted effect of over 60% in size
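TGR 20 nM + NADPH 100 uM (dispensed conc.), cpd preinc 15 min RT; start with NADPH (500 uM addition) then DTNB (15 mM addition). Kinetic TNB absorbance, 405 nm filter. Four-parameter Hill fit across titration.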
Cycloheximide cs: counter-screen for Shiga toxin inhibitors: cycloheximide protein synthesis inhibition; cell reporter, cycloheximide protein synthesis inhibition counterscreen; max response, %; 12% of 300,000 active; AID 2314; in the data active means max response mostly above about 13%, no sharp cut-off; inactive means mostly below about 14%; further: read at 38.3 µM for the half of the compounds with a filed dose; 0% is about no effect
FMDV inh: blocks foot and mouth disease virus. Potency, µM (doses to about 57.9 µM), inactives show top-dose activity change, negative = inhibition, hits mostly inhibitors. 1.2% of 410,000 active. FMDV antiviral cell-based qHTS; calls by dose curve; tested in HEK293T cells; further: read-out not given here; potency means the concentration at half of the fitted maximal effect; on the % scale 0 is the no-effect control and ±100 the full control effect; nearly all actives have a fitted effect of over 45% in size
* marks the source's active call; other numbers are inactive results; ? = inconclusive; . = not tested or not shown. Most compounds without a hit are left out; they make up all but 12% or so of the library.

SMILES | Shiga inhibitor | Sm TGR inh | Cycloheximide cs | FMDV inh
CCc1cccc(NC(=O)CCc2c(C)nc3c(c2C)c(=O)n(C)c(=O)n3C)c1 | . | -10.5% | . | ?
O=[N+]([O-])c1ccc(O)c(C2=NNC(c3ccccc3F)C2)c1 (stereo not drawn) | 84.5* | 5.01µM* | 40.0* | ?
CC(C)(CO)NC(=O)c1cnn(-c2ncc3c(n2)-c2ccccc2CC3)c1C1CC1 | . | . | . | 41.3%
O=C(O)CCn1cc(C=C2C(=O)NC(=S)NC2=O)c(-c2cc3ccccc3oc2=O)n1 | -13.6 | 10µM* | 6.9 | -6.7%
c1ccc(-c2ccccc2-c2nc(-c3cccnc3)no2)cc1 | -5.8 | -12.6% | -1.0 | -6.6%
COc1cccc(CNc2nc3ccccc3c3nc(-c4cccc(C)c4)nn23)c1 | . | 2.1% | . | 30.1%
CCN(CC)CCCC(C)NC(=O)c1cccc(S(=O)(=O)N2CCc3ccccc32)c1 (stereo not drawn) | 31.2 | 15.8µM* | -2.9 | 1.3%
C/C(CC(=O)Nc1cccc(Cl)c1Cl)=N\NC(=O)c1ccccc1C | 18.3 | -27.5% | 11.0* | -4.4%
CN(CC1CCCO1)S(=O)(=O)c1ccc(C(=O)Nc2nccs2)cc1 (stereo not drawn) | 21.7* | -9.4% | 24.1* | 32.0%
COc1ccc2c(C)cc(N3CCOCC3)nc2c1 | 52.3* | -28.1% | 25.6* | 49.7%
N#Cc1nc(-c2cccc3ccccc23)oc1N1CCCCC1 | 44.3 | -0.1% | 22.4* | 28.3%
CC(C)N(C(=S)Nc1cccc(S(=O)(=O)N(C)C)c1)c1ccccc1 | -6.6 | 11.2µM* | -2.4 | -19.0%
CC(=O)N1c2nc(-c3ccco3)nn2C2(CCCCC2)[C@@H]2CCCC[C@@H]21 | . | ? | . | -21.7%
Cc1ccccc1NC(=O)CSc1nc(-c2ccco2)nc2cc(=O)[nH]n12 | . | 39.8µM* | . | -10.0%
CC1CCN(Cc2nnc(-c3cccc(Br)c3)o2)CC1 | 31.8* | -2.9% | 34.1* | 23.7%
CCC1(c2ccccc2)NC(=S)N(c2ccc(C)c(C)c2)N1 (stereo not drawn) | 36.0* | 1.6% | 39.7* | 63.1%
CCOc1ccc(C(=O)N2CCC(c3nc4ccccc4o3)CC2)cc1 | . | 0.1% | . | -12.6%
CCOc1ccc(CCNS(=O)(=O)c2cc(Br)cc3c2N(C(C)=O)CC3)cc1OCC | . | -13.6% | . | 38.2%
O=C(CCNc1cccc(C(F)(F)F)c1)c1ccco1 | 61.7 | 3.55µM* | 21.1 | 4.1%
CCCNC(=O)C(=O)NCC(c1ccc2c(c1)OCO2)N1CCOCC1 (stereo not drawn) | . | 0.3% | . | 2.1%
CCCN(CCC)C(=O)Cn1c(=O)n(-c2ccc(C)cc2)c(=O)c2ccc(C(=O)NCc3ccccc3Cl)cc21 | . | -4.2% | . | 68.1%
Fc1ccc(-c2noc(-c3ccc4c(c3)CCO4)n2)cc1 | 76.6* | 13.0% | 55.9* | -43.7%
CCCCN(C)C(=O)c1oc2ccc(S(=O)(=O)N3CCCCCC3)cc2c1C | -18.2 | -2.0% | -5.1 | 35.5µM*
COc1cc(C(c2c(C)[nH][nH]c2=O)c2c(C)[nH][nH]c2=O)ccc1OCc1ccc([N+](=O)[O-])cc1 | 51.7 | 9.3% | 24.9* | 0.0%
CSc1ccccc1NC(=O)c1ccc(CN2CCOCC2)cc1 | 51.9* | 14.5% | 12.9* | 11.9%
SMILES | Shiga inhibitor | Sm TGR inh | Cycloheximide cs | FMDV inh
COc1ccc(NC(=O)c2cccc(N3C(=O)C4C5C=CC(C6CC56)C4C3=O)c2)cc1 (stereo not drawn) | 9.3 | -0.1% | -3.2 | 39.8µM*
Cc1cc(=O)[nH]c(-c2ccccc2)n1 | -20.9 | -7.6% | 7.4 | -2.8%
COc1ccc(OCc2cc(C(=O)NC(C)Cc3cnccn3)no2)c(Cl)c1 (stereo not drawn) | 71.7* | -7.8% | 31.1* | 9.6%
O=C(CN1C(=O)c2ccccc2S1(=O)=O)c1ccc(OC(F)F)cc1 | -15.4 | -21.8% | -4.9 | ?
CC(=O)Nc1cccc(-c2csc(C(NC(C)=O)c3ccc(F)c(F)c3)n2)c1 (stereo not drawn) | . | . | . | 6.2%
CC1=C/C(=C/N(C)C)C(=O)O1 | -2.1 | 20µM* | -1.3 | -5.2%
COc1cc2c(C(=O)NCc3ccc(C)o3)cn(CC(C)C)c(=O)c2cc1OC | -26.8 | 10µM* | 13.2 | -13.4%
S=c1[nH]c2ccccc2s1 | -4.0 | . | 14.8 | 31.1%
Cc1ccccc1NC(=S)Nc1ccc2cn[nH]c2c1 | 41.2 | -19.7% | 8.0 | 46.2%
O=C(/C=C/c1ccccc1)NCCSCc1ccccc1 | 44.2* | 0.7% | 31.3 | 21.5%
Cc1nn(C)c(C)c1S(=O)(=O)N(CC(=O)Nc1ccc(F)cc1F)c1ccc(C(C)C)cc1 | . | -16.3% | . | -7.9%
COc1ccc(C)c2sc(N(CCN(C)C)C(=O)c3cccc(N4C(=O)CCC4=O)c3)nc12 | . | 1.5% | . | -5.2%
COc1ccc(Cl)cc1Nc1nc(N)c2ccccc2n1 | . | 6.0% | 25.0* | 8.6%
O=C(NNc1cc(Cl)ccc1Cl)C1CCC1 | 15.1 | -30.3% | 5.8 | -5.5%
Cc1ccc(Cn2c(CNC(=O)CCc3ccccc3)nc3cccnc32)cc1 | . | 2.7% | . | 1.6%
S=C(c1ccc(-c2ccc(Br)cc2)o1)N1CCOCC1 | 91.8* | -5.8% | 50.6* | 17.7%
c1ccc(-c2nccc(-c3ccc(-n4cnc5ccccc54)cc3)n2)cc1 | -23.3 | -26.0% | -3.9 | -19.2%
O=C(CC1S/C(=N/N=C2CCCCCC2)NC1=O)Nc1ccccc1C(F)(F)F (stereo not drawn) | -4.4 | 7.0% | 3.8 | -22.6%
COc1cc(C=O)ccc1OCCCOc1ccccc1C(=O)O | -26.7 | 4.3% | -8.0 | 8.91µM*
O=C(O)c1ccc(N/N=C2/CCCc3ccccc32)cc1 | 59.3* | 0.5% | 33.0* | 54.8%
Cn1cc(-c2cc3n(n2)CCC(=O)N3CC(=O)NCc2ccc(Cl)cc2)c2ccccc21 | . | -6.2% | . | -27.9%
Cc1ccc(CN(Cc2ccco2)C(=O)COc2ccc(C)c(C)c2)cc1 | . | 0.7% | . | -11.9%
COc1ccc(N(C)S(=O)(=O)c2cccc(C(=O)Nc3ccc(-n4cnnn4)cc3)c2)cc1 | -16.5 | -24.6% | -2.8 | 39.8µM*
COC(=O)c1ccc2c(C)c(C(C)(C)O)[nH]c2c1 | 36.7 | -1.7% | 14.5* | 0.0%
COCCCNC(=O)Cn1c(=O)n(-c2cccc(C)c2)c(=O)c2c3c(sc21)CN(C(C)=O)CC3 | . | -0.3% | . | 11.2%
SMILES | Shiga inhibitor | Sm TGR inh | Cycloheximide cs | FMDV inh
Cc1ccccc1Nc1nc(N)nc(COC(=O)c2c(C)noc2C)n1 | . | . | . | 3.9%
CN(C)c1nc2ccccc2n(C)c1=O | -4.2 | 13.4% | 4.0 | -1.2%
O=C(N/N=C/C(Br)=C/c1ccccc1)C(O)c1ccccc1 (stereo not drawn) | 74.1* | 2.9% | 44.0* | 22.5%
Cc1cc(C(=O)OCc2nnc(-c3ccccc3)o2)c(C)n1-c1ccccc1 | 153.6 | -7.8% | 1.8 | ?
CCOC(=O)CNC(=O)C1CCCc2c1[nH]c1ccc(Cl)cc21 (stereo not drawn) | -11.7 | 0.0% | -1.4 | 0.0%
Cc1nc([N+](=O)[O-])c(Br)n1CC(=O)c1ccc2ccccc2c1 | -20.8 | 14.1µM* | 2.0 | 22.4µM*
N#Cc1c(N2CCOCC2)nsc1-c1ccc(C(F)(F)F)cc1 | 43.2 | 6.5% | 28.6* | -5.6%
Fc1ccccc1OCCCCSc1ncccn1 | 22.2 | -14.9% | 27.4* | 74.1%
Cc1cccc(C)c1NC(=O)CNC(=O)c1ccc(COc2ccccc2)o1 | . | 1.9% | . | 4.9%
CCOC(=O)C1=C(C)OC(N)=C(C#N)C1c1cc(SCC)oc1C (stereo not drawn) | 51.9 | 44.7µM* | 8.8 | -11.8%
Nc1cc(=O)nc(SCC(=O)Nc2ccc(F)cc2)n1-c1cccc(Cl)c1 | . | -1.4% | . | -7.2%
O=C(CC1SC(=O)N(c2ccccc2)C1=O)Nc1cccc2ccccc12 (stereo not drawn) | 37.7 | ? | 20.7* | -13.7%
